This passage reports Inhibition results from ChEMBL document CHEMBL1157539, “Thousands of chemical starting points for antimalarial lead identification” (Nature, 2010).

Holding throughout (type): functional
Test [1] concerns Plasmodium falciparum. Nature of the test: GSK_TCMDC: Inhibition of Plasmodium falciparum 3D7 in whole red blood cells, using parasite LDH activity as an index of growth. Test compounds present at 2uM.
The test system of test [2] is Plasmodium falciparum. Nature of the test: GSK_TCMDC: Inhibition of Plasmodium falciparum Dd2 in whole red blood cells, using parasite LDH activity as an index of growth. Test compounds present at 2uM.
For a further test, the system named is HepG2. Nature of the test: GSK_TCMDC: Percent inhibition of human HepG2 cell line. Test compounds present at 10uM.

`O=C(CC1SC(N2N=C(c3cccs3)CC2c2ccccc2)=NC1=O)Nc1ccccc1F` (centres undefined): the Inhibition is on record as 87% in the test with Plasmodium falciparum [1], 76% in the test on Plasmodium falciparum [2] and 9% with HepG2.

In the case of `COc1ccc2nccc([C@@H](O)CN3CCC(NCCOc4cc(C(F)(F)F)ccc4F)CC3)c2c1.O=C(O)C(=O)O`, the figures for the Inhibition in the test with Plasmodium falciparum [1], in the test on Plasmodium falciparum [2] and in the test on HepG2 were 100%, 83% and 13%, respectively.

For the molecule `CCN1CCN(CCCNc2ccnc3cc(Cl)ccc23)CC1.Cl`, the Inhibition in the test with Plasmodium falciparum [1] amounted to 100%; in the test with Plasmodium falciparum [2], 77%; in the test on HepG2 it was 7%.

In the case of `Cc1noc(-c2ccc3c(c2)CCN(CCC2CCC(NC(=O)/C=C/c4cccc(Cl)c4)CC2)CC3)n1.Cl` (centres undefined), the Inhibition in the test on Plasmodium falciparum [1] turned out to be 86%; in the test on Plasmodium falciparum [2], 24%; in the test with HepG2, 37%.

Take `O=C(O)C(F)(F)F.Oc1ccc(CCNc2nc(NCCCOc3ccccc3-c3ccc(F)cc3)nc(N3CCNCC3)n2)cc1`: the Inhibition in the test with Plasmodium falciparum [1] was determined as 85%; with Plasmodium falciparum [2], 8%; in the test on HepG2, 30%.

With `COc1ccccc1CCNc1nccc(N[C@@H](Cc2ccccc2)C(=O)NCc2cccs2)n1.O=C(O)C(F)(F)F`, the Inhibition is recorded as 90% in the test with Plasmodium falciparum [1], 79% in the test on Plasmodium falciparum [2] and 34% in the test with HepG2.

Consider `O=C(Nc1ccc2c(c1)CN(Cc1ccc(N3CCCC3)o1)CCC2)c1ccoc1.O=CO`, for which the Inhibition turned out to be 89% in the test on Plasmodium falciparum [1], 76% in the test on Plasmodium falciparum [2] and 4% in the test on HepG2.

Regarding `Cc1ccc(O)cc1Nc1ccnc2cc(-c3csc(CN4CCN(C)CC4)n3)ccc12`, the Inhibition with Plasmodium falciparum [1] amounted to 100%; in the test on Plasmodium falciparum [2], 77%; in the test on HepG2 it was 6%.

Turning to `COc1cc(C=C(C2=NC(=O)CS2)c2nc3cccnc3n2C)ccc1O`, the values for the Inhibition in the test on Plasmodium falciparum [1], with Plasmodium falciparum [2] and in the test with HepG2 were 89%, 48% and 7%, respectively.

As for `Cl.N#Cc1ccc(-c2ccc3nc(N4CCCN(C5CCC5)CC4)ccc3c2)cc1`, the Inhibition is 96% in the test on Plasmodium falciparum [1], 14% in the test on Plasmodium falciparum [2] and 36% in the test on HepG2.

As for `Cn1c(Nc2cc(C(C)(C)C)on2)nc2cc(Nc3ccnc(Nc4ccc(CS(C)(=O)=O)cc4)n3)ccc21`, the Inhibition is reported as 100% in the test with Plasmodium falciparum [1], 68% with Plasmodium falciparum [2] and 37% in the test with HepG2.

In the case of `O=S(=O)(c1ccc(Cl)cc1Cl)N1CCCCC(c2ccc(C(F)(F)F)cc2)=N1`, the results for the Inhibition with Plasmodium falciparum [1], in the test with Plasmodium falciparum [2] and in the test on HepG2 were 100%, 99% and 10%, respectively.

As for `Cc1ccc(-n2nc(-c3ccccc3)c3cc(C(=O)NCCN)sc32)cc1`, the Inhibition in the test with Plasmodium falciparum [1] amounted to 92%; with Plasmodium falciparum [2], 43%; in the test with HepG2 it was 28%.

For `CC1(C)N=C(N)N=C(N)N1CCc1ccccc1.Cl`, the Inhibition in the test with Plasmodium falciparum [1] is 93%; in the test with Plasmodium falciparum [2], 0%; with HepG2, 50%.

Turning to `CCCCCCn1c(Sc2ccc(C#N)c([N+](=O)[O-])c2)nnc1-c1ccc(N(C)C)cc1`, the Inhibition in the test on Plasmodium falciparum [1] came out at 92%; in the test with Plasmodium falciparum [2], 25%; in the test on HepG2, 0%.

Turning to `CCN(CCNC(=O)C1CCN(c2cc(-c3cccc(C)c3)ncn2)CC1)Cc1ccccc1`, the results for the Inhibition in the test on Plasmodium falciparum [1], with Plasmodium falciparum [2] and with HepG2 were 83%, 72% and 24%, respectively.

Turning to `Fc1ccc2[nH]c(-c3ccc(-c4ccc(CNCc5cnn(-c6ccccc6)n5)cc4)cc3)nc2c1.O=C(O)C(F)(F)F`, the Inhibition with Plasmodium falciparum [1] amounted to 98%; with Plasmodium falciparum [2] it was 47%; in the test with HepG2, 41%.

As to `CN(C)c1ccc(NC(=O)Nc2ccnc3ccc(Br)cc23)cc1.Cl`, the Inhibition with Plasmodium falciparum [1] is on record as 91%; in the test with Plasmodium falciparum [2] it was 21%; in the test on HepG2, 0%.

On to `CCc1sc(N2CCN(C)CC2)nc1C(=O)NCCc1ccc(Cl)c(Cl)c1.O=C(O)C(F)(F)F`, for which the Inhibition in the test on Plasmodium falciparum [1] was 92%; in the test with Plasmodium falciparum [2] it was 49%; in the test with HepG2 it was 5%.

Consider `COc1cccc(CCc2ccc(O)c3c2C[C@H]2C[C@H]4[C@H](N(C)C)C(O)=C(C(N)=O)C(=O)[C@@]4(O)C(O)=C2C3=O)c1.Cl`, for which the Inhibition stood at 93% with Plasmodium falciparum [1], 67% in the test on Plasmodium falciparum [2] and 43% in the test with HepG2.

Turning to `COc1ccc2nccc([C@@H](O)CN3CCC(NC(=O)c4ccc(-c5ccccc5)s4)CC3)c2c1`, the Inhibition is on record as 100% in the test with Plasmodium falciparum [1], 81% in the test with Plasmodium falciparum [2] and 10% with HepG2.

As for `CCn1cnc2c(N3CCCC3=O)cc(C(=O)N[C@@H](Cc3ccccc3)[C@H](O)CNC3CCCCC3)cc21`, the Inhibition with Plasmodium falciparum [1] turned out to be 98%; with Plasmodium falciparum [2], 94%; with HepG2, 0%.

Regarding `Cl.O=c1nc(NCCCNCc2cc3c(Cl)cc(Cl)cc3[nH]2)[nH]c2ccccc12`, the Inhibition was determined as 91% in the test on Plasmodium falciparum [1], 4% in the test with Plasmodium falciparum [2] and 10% in the test on HepG2.

Consider `O=C(Nc1cccnc1)c1cc(C(=O)Nc2cccnc2)cc([N+](=O)[O-])c1`, for which the Inhibition in the test with Plasmodium falciparum [1] is given as 100%; in the test with Plasmodium falciparum [2], 100%; in the test on HepG2 it was 0%.

On to `CN(C)CCN(C)Cc1ccc(-c2ccc3c(Nc4ccc(Oc5ccccc5)cc4)ccnc3c2)o1`, for which the Inhibition with Plasmodium falciparum [1] is given as 100%; with Plasmodium falciparum [2] it was 100%; in the test on HepG2, 5%.

Turning to `Cc1ccc(N2C(N)=NC(N)=NC2(C)C)cc1Cl.Cl`, the figures for the Inhibition with Plasmodium falciparum [1], in the test with Plasmodium falciparum [2] and in the test with HepG2 were 90%, 77% and 66%, respectively.

`O=C(/C=C/c1ccc(Cl)c(Cl)c1)NCCCCCN1CCC(NC(=O)Nc2ccc(Cl)cc2F)CC1`: the Inhibition with Plasmodium falciparum [1] is 100%; in the test with Plasmodium falciparum [2], 40%; with HepG2, 100%.

As for `N#Cc1ccccc1C1CCN(C2CCC(Nc3cc(-c4cccnc4)ccn3)CC2)CC1` (centres undefined), the values for the Inhibition in the test with Plasmodium falciparum [1], with Plasmodium falciparum [2] and in the test with HepG2 were 100%, 78% and 38%, respectively.
